Assay outcomes (PubChem BioAssay)
The full list was thinned out, with hits kept by preference.
D1 allo mod: D1 CRE-luciferase signal change, two-sided – cell-based, HEK293 D1, dopamine EC30, D1 allosteric modulator project, primary screen; dopamine EC30 potentiation; actives deviate in either direction; B-score at 10 µM; actives 5.9% (n = 58,000);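 active means luminescence count or its row- and column-corrected plate score outside the 99.7% band of the plate's sample wells, on either side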
Target sequence (P21728 whole entry, looked up): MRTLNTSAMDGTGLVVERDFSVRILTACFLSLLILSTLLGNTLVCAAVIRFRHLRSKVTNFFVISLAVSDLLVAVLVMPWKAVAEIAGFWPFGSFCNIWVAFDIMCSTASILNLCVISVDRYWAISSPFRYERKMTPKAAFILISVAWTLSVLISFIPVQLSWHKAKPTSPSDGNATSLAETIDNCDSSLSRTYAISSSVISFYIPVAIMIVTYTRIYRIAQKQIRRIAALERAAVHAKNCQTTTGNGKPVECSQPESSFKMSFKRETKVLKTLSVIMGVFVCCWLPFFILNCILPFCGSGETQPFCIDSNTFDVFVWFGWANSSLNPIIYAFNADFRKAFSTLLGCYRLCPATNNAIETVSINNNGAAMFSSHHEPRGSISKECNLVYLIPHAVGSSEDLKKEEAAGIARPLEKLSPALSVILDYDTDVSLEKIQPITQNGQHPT
hDAT+cocaine: changed hDAT dopamine uptake under cocaine IC80, either direction, primary screen, cocaine antagonist project, cell-based, LLC-PK1 hDAT, [14C]-dopamine uptake, MLSMR | LLC-PK1 hDAT cells, [14C]-dopamine uptake with cocaine IC80; actives deviate in either direction | B-score at 10 µM | actives 1.3% (n = 110,000) | AID 449768, 2010;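 active means Z score or B-score, a plate-position-corrected score, falls beyond the plate's 99.7% confidence bounds, in either direction; inactive means both scores lie inside the 99.7% bounds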;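 further: scored against the spread of the other compound wells on the same plate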
BAP1 block: inhibitors of BAP1 deubiquitinase, primary screen, biochemical, Ub-AMC fluorescence, kinetic; actives 0.48% (n = 72,000); Ubiquitin carboxyl-terminal hydrolase BAP1 (Homo sapiens), Q92560; AID 436, 2006; calls only at 20 µM; recombinant BAP1, Ub-AMC hydrolysis fluorescence kinetic; active compounds read low;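 active means activity remaining at or below 50% of control, provided the compound also passes the data quality filters; inactive means the rest, including low values that fail the filters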;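 further: 100% = DMSO wells rate and 0% = substrate alone blank rate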
BAP1 inh conf: BAP1 deubiquitinase inhibitors, hit retest, confirmation, orthogonal assay, biochemical, Ub-ethyl ester substrate, HPLC readout. shares compounds with BAP1 block. purified BAP1, Ub-ethyl ester hydrolysis; active compounds read low. % of control activity, % at 20 µM. actives 8% (n = 310). AID 753, 2007;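 active means percent of control activity at or below 60%; inconclusive means HPLC trace unusable from injection failure or solvent front hiding peaks; inactive means the rest, plus ubiquitin peak ratio over a set limit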
The depositor's hits bear a star.

Screening c1csc(-c2nc3ccccc3[nH]2)c1 returned D1 allo mod -0.661, hDAT+cocaine -0.0181 and BAP1 block inactive.
`O=C1c2ccccc2-c2c1c(-c1ccccc1[N+](=O)[O-])nc1ccc3ccccc3c21` gave BAP1 block inactive.
For COc1cc(-c2cc(C(F)(F)F)n3ncc(C(=O)Nc4ccc(Cl)cc4)c3n2)cc(OC)c1OC the results were BAP1 block inactive.
O=C(O)c1oc2ccc(Br)cc2c1-n1cccc1 was read as D1 allo mod -0.359, hDAT+cocaine -0.405, BAP1 block active and BAP1 inh conf 88.1.
COc1ccc(N(CC(=O)NCCSc2ccccn2)S(C)(=O)=O)cc1 was read as hDAT+cocaine 0.541.
For COc1ccccc1NC(=O)c1c(NC(=O)c2ccccc2F)sc(-c2ccccc2)c1C the results were BAP1 block inactive.
C=CCn1c(CCNC(=O)c2ccccc2F)nnc1SCC(=O)Nc1nc(C)cs1 was read as D1 allo mod -0.603, hDAT+cocaine 0.155, BAP1 block active and BAP1 inh conf 113.1.
Screening CCCn1c(SCC(=O)N2CCCC2)nc2c1c(=O)n(C)c(=O)n2C returned hDAT+cocaine 0.0475 and BAP1 block inactive.
Screening CCOc1ccccc1Oc1coc2cc(O)ccc2c1=O returned D1 allo mod -0.211, hDAT+cocaine -0.00303, BAP1 block active and BAP1 inh conf 132.4.
O=C(CCS(=O)(=O)c1ccccc1)Nc1nc2c(s1)COc1ccccc1-2 was read as hDAT+cocaine -0.00421, BAP1 block active and BAP1 inh conf 105.6.
O=C(Nc1ccc2snnc2c1)N1CCSCC1 was read as D1 allo mod -1.19, hDAT+cocaine 1.45 and BAP1 block inactive.
`Cc1ccccc1-n1nc2c(c1NC(=O)COc1ccccc1)CSC2` gave BAP1 block inactive.
CC(=O)c1ccc(NC(=O)c2ccc(N)cc2)cc1 was read as BAP1 block inactive.
COc1ccc(COc2cc(-c3cccc(OC)c3)nc3ccc(NC(=O)c4ccc(OC)cc4)cc23)cc1 was read as hDAT+cocaine -0.403.
O=C(CSc1nnc(-c2ccc(F)cc2)o1)Nc1ccc(S(=O)(=O)N2CCCCCC2)cc1 was read as D1 allo mod -0.11, hDAT+cocaine -1.91, BAP1 block active and BAP1 inh conf 152.4.
Screening Cc1ccc(NC(=O)c2cnc3scc(C)n3c2=O)c(C)c1 returned D1 allo mod 0.0383, BAP1 block active and BAP1 inh conf inactive.
`O=S(=O)(c1ccc(-c2nnc(SCc3nnc(-c4ccccc4)o3)o2)cc1)N1CCCC1` gave D1 allo mod 0.494, hDAT+cocaine -0.897, BAP1 block active and BAP1 inh conf 108.5.
Screening CCc1ccc(S(=O)(=O)Nc2ccc(O)c3c(=O)cc(-c4ccccc4Cl)oc23)cc1 returned hDAT+cocaine 0.0741.
For CSC1=C(C#N)C2(CCCC2)C(C#N)=C(N)N1 the results were D1 allo mod 0.229, hDAT+cocaine -0.359, BAP1 block active and BAP1 inh conf 77.0.
O=C(Nc1nc2c(s1)CCCC2)c1ccc2ncsc2c1 was read as BAP1 block inactive.
For O=C(O)c1cccnc1Nc1cccc(C(F)(F)F)c1 the results were D1 allo mod -1.75, hDAT+cocaine 1.89 and BAP1 block inactive.
`O=C(Nc1nc(-c2cccs2)cs1)c1ccc(S(=O)(=O)N2CCCCC2)cc1` gave D1 allo mod -0.895, hDAT+cocaine 2.48, BAP1 block active and BAP1 inh conf 89.1.
For Cc1cc(NS(=O)(=O)c2ccc(NC(=O)c3cnc4scc(C)n4c3=O)cc2)nc(C)n1 the results were hDAT+cocaine 0.463, BAP1 block active and BAP1 inh conf 92.4.
CCOc1ccc(-c2nc(-c3ccccc3C)no2)cc1 was read as D1 allo mod 0.64, hDAT+cocaine 0.568, BAP1 block active and BAP1 inh conf 102.4.
For CCOC(=O)c1ccc(OCC(=O)c2ccc(O)cc2O)cc1 the results were D1 allo mod -1.72, hDAT+cocaine -1.05, BAP1 block active and BAP1 inh conf 97.0.
For O=C(CN(Cc1ccccc1)S(=O)(=O)c1ccc2c(c1)OCCO2)Nc1ccc2c(c1)OCCO2 the results were D1 allo mod 0.509, hDAT+cocaine 0.163, BAP1 block active and BAP1 inh conf 143.7.
CCOC(=O)c1ccc(NC(=O)c2nc[nH]c2C(=O)N(CC)CC)cc1 was read as hDAT+cocaine 1.58.
`COc1cccc(-c2cc(C(=O)Nc3ccccc3C(F)(F)F)c3ccccc3n2)c1` gave BAP1 block inactive.
Screening CCOC(=O)C1C(c2cccc([N+](=O)[O-])c2)NC(=S)NC1(O)C(F)(F)F (centres undefined) returned BAP1 block inactive.
Screening O=C(Nc1ccc(-c2nc3cc(Cl)ccc3o2)cc1)C1CCCO1 (centres undefined) returned hDAT+cocaine 0.807.
Screening O=C(Nc1nnc(-c2ccco2)s1)C1CCN(S(=O)(=O)c2ccc(Cl)cc2)CC1 returned D1 allo mod -0.27, hDAT+cocaine -0.166, BAP1 block active and BAP1 inh conf inconclusive.
For CCN1CCN(c2nc(C)nc3c2sc(=S)n3C)CC1 the results were D1 allo mod 0.438, hDAT+cocaine -0.972 and BAP1 block inactive.
`Cc1nc2n(n1)C(c1ccccc1)C1=C(CC(c3ccco3)CC1=O)N2` (centres undefined) gave D1 allo mod -0.312, hDAT+cocaine -1.21, BAP1 block active and BAP1 inh conf 115.8.
`CCOC(=O)c1cc(-c2ccc(OC)c(OC)c2)no1` gave BAP1 block inactive.
`CCOC(=O)c1sc(=NC(=O)c2ccc(OC)c(OC)c2)n(C)c1C` gave D1 allo mod -0.0522, hDAT+cocaine 0.524, BAP1 block active and BAP1 inh conf inconclusive.
Screening O=C(c1ccc2c3n(nc2c1)-c1ccccc1CO3)N1CCOCC1 returned hDAT+cocaine 1.2.
COc1ccc(-c2[nH]c(-c3ccc4c(c3)OCO4)nc2-c2ccccc2)cc1 was read as hDAT+cocaine -1.73.
Screening COc1ccc(NC(=O)c2cccc([N+](=O)[O-])c2C)c(OC)c1 returned BAP1 block inactive.
`CCC(C)n1c(N)nc2c1c(=O)[nH]c(=O)n2C` (centres undefined) gave BAP1 block inactive.
Screening CSc1nc(-c2ccccc2O)nc(-c2ccccc2O)n1 returned D1 allo mod 0.415, BAP1 block active and BAP1 inh conf inactive.
`Cc1cc(C(=O)NCc2cc(C(=O)O)oc2C)c(C)o1` gave D1 allo mod 0.468, hDAT+cocaine -0.0353, BAP1 block active and BAP1 inh conf 111.1.
